Results: PubChem BioAssay (NCI)
About 83,000 compounds went through this panel and 20% of them were active in at least one assay; those are over-represented in the sample as a whole.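 Treatment: one concentration, 48 hours, 96-well format. Scoring: percent growth, with anything below 10 considered active.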 Values without a mark were called inactive. Active and inactive are the calls of the source.

Test system: LOX IMVI melanoma
Experiment: NCI-60 one-dose screen, 48 h (100 = growth as untreated, 0 = no growth, -100 = all killed)
Settings: 10 µM unless noted

| Compound | growth |
| --- | --- |
| CNC(=O)c1cc(Oc2ccc(NC(=O)Nc3ccc(Cl)c(C(F)(F)F)c3)c(F)c2)ccn1 | -89% (active) |
| COCCOc1cnc2ccn([C@H](C)c3nnc4c(F)cc(-c5cnn(C)c5)cn34)c(=O)c2c1 | 61.5% |
| N#Cc1c(-c2ccc(Cl)cc2)csc1NC(=O)Nc1cccc(C(F)(F)F)c1 | 5.9% (active) |
| CC(=O)C1CC(C)CCC1C(C)C (centres undefined) | 86.6% |
| O=C(COc1cccc(/C=C2\Cc3ccc(Cl)cc3C2=O)c1)Nc1nccs1 | 78% |
| O=C(Cn1ccnc1)Nc1ccc(-c2nc3ccccc3s2)cc1 | 73.4% |
| CN1CCC(CNc2ccc3ncc(-c4cccc(OC(F)(F)F)c4)n3n2)CC1 | -83.5% (active) |

Test system: SK-MEL-28 melanoma
Experiment: as above
Settings: 10 µM unless noted

| Compound | growth |
| --- | --- |
| C=CC(=O)N1CCC(Oc2cc3c(Nc4ccc(Cl)c(Cl)c4F)ncnc3cc2OC)CC1 | 63.3% |
| FC(F)(F)c1ccc(CNc2ccc(Cc3c[nH]c4ncc(Cl)cc34)cn2)cn1 | 17.8% |
| O=S1(=O)OC(c2cc(Cl)c(O)c(Br)c2)(c2cc(Cl)c(O)c(Br)c2)c2ccccc21 | 118% |
| CC(C)(C)OC(=O)N1CCC(O)[C@@H](O[Si](c2ccccc2)(c2ccccc2)C(C)(C)C)[C@H]1/C=C/c1ccccc1 (some centres undefined) | 65.1% |
| Cc1cn(-c2cc(NC(=O)c3ccc(C)c(Nc4nccc(-c5cccnc5)n4)c3)cc(C(F)(F)F)c2)cn1 | -27.1% (active) |
| Cc1cnc(Nc2ccc(OCCN3CCCC3)cc2)nc1Nc1cccc(S(=O)(=O)NC(C)(C)C)c1 | -10.7% (active) |
| Cc1cccc(C)c1N1C(c2ccccc2)=NNC12C=CC(=O)c1c(O)cccc12 (centres undefined) | 110% |
| C=CC(=O)Nc1cccc(Nc2nc(Nc3ccc(N4CCN(C(C)=O)CC4)cc3OC)ncc2C(F)(F)F)c1 | 50.6% |
| COc1ccc(/C(C)=C(\c2ccc(Cl)cc2)c2ccc(OCCN3CCCCCC3)cc2)cc1 | 71.6% |
| Cc1cc(C(=O)Nc2cc(Oc3ccc4nc(NC(=O)C5CC5)cn4n3)ccc2C)n(C)n1 | 0.461% (active) |
| CO[C@H](C(=O)N[C@@H](CCCCNC(=O)OCc1ccccc1)C(=O)OC(C)(C)C)[C@@H]1Cc2cc3cc(OC4CC(OC5CC(O)C(O)C(C)O5)C(O)C(C)O4)c(C)c(O)c3c(O)c2C(=O)[C@H]1OC1CC(OC2CC(OC3CC(C)(O)C(O)C(C)O3)C(O)C(C)O2)C(O)C(C)O1 (some centres undefined) | -55.7% (active) |
| CCN(CCCOc1ccc2c(Nc3cc(CC(=O)Nc4cccc(F)c4)[nH]n3)ncnc2c1)CCOP(=O)(O)O | 55.3% |
| CC/C=C\C[C@H]1C/C=C2/C(=O)C=C[C@@H]2C/C=C\CCCC(=O)O1 | -28.6% (active) |
| Cc1cn(-c2cc(NC(=O)c3ccc(C)c(Nc4nccc(-c5cnccn5)n4)c3)cc(C(F)(F)F)c2)cn1 | 31.3% |
| COc1cc2ncnc3c2cc1OCCCCCN(C)Cc1ccc(Br)cc1N3 | 74.8% |
| C[C@@]1(C(=O)Nc2ccc(F)nc2)CCCN1c1nc(Nc2cc(C3CC3)[nH]n2)c2cccn2n1 | 43.6% |
| C[C@]12O[C@H](C[C@]1(O)CO)n1c3ccccc3c3c4c(c5c6ccccc6n2c5c31)CNC4=O | -85.9% (active) |
| CCN1CCN(CCCN(C[C@H]2Cc3ccccc3CN2)[C@H]2CCCc3cccnc32)CC1 | 108% |
| COCc1c(-c2ccc(NC(=O)Nc3cc(C(F)(F)F)ccc3F)c(F)c2)c2c(N)ncnn2c1CN1CCOCC1 | -6.65% (active) |
| COc1cc2cc(NCc3ccc(F)cc3)nc(C)c2cc1OC | 35.4% |
| CC(=O)C1=C(C)NC(SCc2nnc(-c3ccc(C)cc3)o2)=NC1c1ccc(F)cc1 (centres undefined) | -78.4% (active) |
| N#CC[C@H](C1CCCC1)n1cc(-c2ncnc3[nH]ccc23)cn1 | 79.9% |
| Cc1ccc(-[n+]2c3cc(N)c(C)cc3nc3cc(C)c(Nc4ccccc4)cc32)cc1 | -69.6% (active) |
| COc1cc2cc(NCc3ccc(Cl)cc3)nc(C)c2cc1OC | 29.9% |
| CC(=O)c1cnc2ccc(-c3cc(Cl)c(O)c(Cl)c3)nc2c1NC1CCC(CN(C)C)CC1 (centres undefined) | -39.8% [2.5 µM] (active) |
| CCN(CC)c1cc2oc3cc(N)cc(=N)c-3nc2cc1C | 34.3% |
| CO[C@H]1C[C@@H]2CC[C@@H](C)[C@@](O)(O2)C(=O)C(=O)N2CCCC[C@H]2C(=O)O[C@H]([C@H](C)C[C@@H]2CC[C@@H](O)[C@H](OC)C2)CC(=O)[C@H](C)/C=C(\C)[C@@H](O)[C@@H](OC)C(=O)[C@H](C)C[C@H](C)\C=C/C=C/C=C/1C | 38.8% |
